{
  "source": "PubChem BioAssay AID504608",
  "about": "(National Center for Advancing Translational Sciences (NCATS), 2011)",
  "note": "Activity calls are given as the source filed them. Calls come from the whole dose curve; as a rule, active = well fitted inhibition curve with a large enough effect; inconclusive = small, poorly fitted or top-dose-only effect; inactive = flat fitted curve, though single readings scatter.",
  "data": [
    {"assay": "Quantitative high throughput screen for delayed death inhibitors of the malarial parasite plastid, 48 hour incubation.", "details": "P. falciparum in erythrocytes, luciferase growth", "description": "NIH Molecular Libraries Probe Production Network [MLPCN] NIH Chemical Genomics Center [NCGC] MLPCN Grant: R21 NS059500 Assay Provider: David Fidock and Eric Ekland, Columbia University The goal of this screen is to discover new antimalarial compounds that act by inhibiting the development of the apicoplast in the malarial parasite Plasmodium falciparum. The biochemical processes that make this organelle essential for erythrocytic stage parasites are not well understood. However, antibiotics, such as azithromycin and tetracycline, which target the apicoplast translational machinery, have a potent antimalarial effect. […] We have developed a cell-based assay that measures parasite growth based on the expression of an integrated copy of a firefly luciferase reporter. To detect small molecules that cause this 'delayed death' phenotype, erythrocytes infected with the luciferase-expressing parasites were incubated with compounds for either one or two generations, corresponding to 48 and 96 hours, respectively. Compounds that inhibit parasite growth in the second generation, but not the first, should be enriched in antimalarials that target the apicoplast. Growth inhibition is detected by a decrease in luciferase activity\nFour microliters of culture medium (RPMI 1640 with 0.5% w/v Albumax (GIBCO), 24 mM sodium bicarbonate and 10 ug/mL gentamycin) were dispensed by a Multi-drop Combi into white solid 1536-well plates (Grenier) and 23 nL compound was added by a pin tool. Four microliters of infected erythrocytes (2% hematocrit, 0.1% parasitemia final concentration) in culture medium were dispensed and the plates incubated for 48 hours at 37 C in 5% CO2. Two microliters of luciferase detection reagent was added and luminescence was detected by a ViewLux (PerkinElmer) reader", "values": [
      {"molecule": "C[C@@H]1CN([C@@H](C)CO)C(=O)c2cc(NC(=O)Nc3ccccc3)ccc2O[C@@H](C)CCCCO[C@H]1CN(C)C(=O)Oc1ccccc1", "Potency": "5.04 µM (active)"},
      {"molecule": "COCCOC(=O)N(C)C[C@@H]1OCCCC[C@H](C)Oc2ccc(NC(=O)Nc3ccccc3)cc2C(=O)N([C@@H](C)CO)C[C@H]1C", "Potency": "14.2 µM (active)"},
      {"molecule": "COc1ccc(COC[C@H](C)N2C[C@@H](C)[C@H](CN(C)S(=O)(=O)c3ccc(F)cc3)OCCCC[C@H](C)Oc3ccc(NC(=O)Nc4ccccc4)cc3C2=O)cc1", "Potency": "0.0036 µM (active)"}
    ]}
  ]
}
